Peg3 prom inh: inhibitors of Peg3 promoter | HeLa PEG-Prom luciferase reporter, luminescence, overnight | inhibition, % at 20 µM | 360,000 compounds, 1.7% hits | AID 588405;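 active = inhibition of at least 50% at 20 µM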
TWEAK-Fn14 inh: blocks TWEAK-Fn14 interaction in a reporter cell assay | 360,000 compounds, 2% hits | inhibition, % at 10 µM | TWEAK-stimulated Fn14 reporter cells, luciferase luminescence, 8 h; in the data active = inhibition above about 50%
TROY signal inh: TROY signaling inhibition | Q293 LMP1-TROYcd NF-kB luciferase reporter, 4 h | inhibition, % at 10 µM | 360,000 compounds, 0.98% hits;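 active = compounds whose plate-normalised and pattern-corrected inhibition of the luciferase reporter signal at the single screening dose is 50% or more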
HIF-2a inh: HIF-2a inhibition | 786-0 RCC cells HIF-2a reporter, luciferase luminescence, overnight | inhibition, % at 18.8 µM | 360,000 compounds, 0.72% hits;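 active = inhibition of the luminescence signal of 40% or more relative to plate controls, in a single-dose primary screen at 18.75 µM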
KKLEB tox: reduces viability of KKLEB cystic fibrosis airway cells | KKLEB CF airway cells viability, ATPlite luminescence, overnight; active compounds read low; cells stimulated with P. aeruginosa culture filtrate | activity change (cytotoxicity), % at 5 µM | 360,000 compounds, 0.36% hits;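 active = corrected activity change at or below -50% at 5 µM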
CF NFkB block: inhibitors of cystic fibrosis induced NF-kB | 360,000 compounds, 0.86% hits | KKLEB NF-kB-GFP reporter, PAF-induced, GFP fluorescence overnight | inhibition, % at 5 µM;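 active = at least 50% inhibition at 5 µM, scaled per plate between neutral and stimulator controls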;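 note: PAF is a Pseudomonas aeruginosa culture filtrate used as stimulus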
Of the large screens only hits and unclear results are named; the others gave an inactive call; ! = not confirmed by another sample. Shown are actives, neighbours in structure and some others; about 4% of the full set was active somewhere.

Cc1ccccc1N1CCN(c2ccccc2NC(=O)/C=C\C(=O)O)CC1	none
CC1(C)ON=C(c2cccc(F)c2)NC1=O	none
COc1ccc(-n2nc3c(N4CCC(C(=O)NCC(C)c5ccccc5)CC4)nnc(C)c3c2C)cc1 (stereo not given)	Peg3 prom inh 75
O=C(Nc1ccc2oc(-c3ccncc3)nc2c1)c1ccc2c(c1)OCCO2	none
CCCCN(C(=O)CSc1nn(-c2ccc(F)cc2)c(=S)s1)c1c(N)n(CCCC)c(=O)[nH]c1=O	none
Cc1c(CNCCCc2ccccc2)c(C(=O)O)c(C)n1Cc1ccccc1	TROY signal inh 51.6
Cc1ccc(C)c(NC(=O)CCC(=O)N2CCOc3ccccc32)c1	none
CN(C)c1ccc(N=Nc2cccc(F)c2)cc1	TWEAK-Fn14 inh 51.7
CN(C(=O)COC(=O)CSc1ccc(C(N)=O)cc1[N+](=O)[O-])C1CCCCC1	none
CC1(C(=O)NS(=O)(=O)Cc2cccc(Cl)c2)CCN1C(=O)C1CCCCC1 (stereo not given)	none
COc1cccc2c1C(=O)O/C2=C/c1ccc2c(c1)OCO2	TWEAK-Fn14 inh 62.8, KKLEB tox -72.8
COC(=O)C1=C(C(=O)OC)[C@@H]2N(Cc3ccccc3)c3ccccc3[C@@]23C[C@@H](C(=O)OC)N(C(=O)COCc2ccccc2)C3=N1	Peg3 prom inh 55, TWEAK-Fn14 inh 51
CCc1nc2ccc(C(=O)Nc3cc(-c4ccccc4)ccc3OC)cn2c1N(C)Cc1ccc(OC)cc1	none
O=C1NC(=S)S/C1=C/c1ccc(N2CCOCC2)o1	none
Cc1c(N=C2N=C(NC(=O)c3ccc(F)cc3)c3ccccc32)c(=O)n(-c2ccccc2)n1C	Peg3 prom inh 63
O=c1cc(-c2ccccc2Cl)oc2c(NS(=O)(=O)c3cc(Cl)cc(Cl)c3O)ccc(O)c12	TWEAK-Fn14 inh 65.1, TROY signal inh 68.4
Cc1ccc(NC(=O)CCNS(=O)(=O)c2cccc3nsnc23)cc1F	none
O=C(N=C1c2ccccc2CN1c1ccc(F)c(F)c1)c1cccnc1	TWEAK-Fn14 inh 52
COC(=O)CCN1CCc2cc(N=Nc3ccc([N+](=O)[O-])cc3)ccc21	TROY signal inh 53
CCCCCCCC/C=C\CCCCCCCC(=O)NCCO	none
O=C1C(C=NCCCN2CCOCC2)=C(O)c2ccccc21	TROY signal inh 58.4
CCOC(=O)C1=NNC(C(=O)c2ccc(C)cc2)C1c1ccc(OC)cc1 (stereo not given)	TWEAK-Fn14 inh 71.9
COc1cccc(/C=N/Nc2nc3ccccc3n3cnnc23)c1O	Peg3 prom inh 71
O=C(Nc1ccc(F)cc1)Nc1ccccc1C(=O)NCCN1CCNC1=O	none
Cc1c(-c2ccccc2)oc2c(C(=O)N3CCN(c4ccccc4F)CC3)cccc2c1=O	TWEAK-Fn14 inh 54.1
Cc1cc(-c2nn3c(C)nnc3s2)ccc1NC(=O)C(C)(C)C	TWEAK-Fn14 inh 52.2
CC(=O)c1cc2c(C)c(C(=O)c3ccccc3)oc2cc1O	TWEAK-Fn14 inh 54.6
Cc1ccc(NS(=O)(=O)c2ccc(NC(=O)CN(c3cc([N+](=O)[O-])ccc3C)S(C)(=O)=O)cc2)c(C)c1	Peg3 prom inh 50.1, TWEAK-Fn14 inh 62.4
CC(C)NC(=O)N(C)C[C@H]1Oc2ccc(NS(=O)(=O)c3ccc(F)cc3)cc2C(=O)N([C@H](C)CO)C[C@@H]1C	none
COc1ccc(-c2coc3c(C(=O)Nc4cccc(C(C)=O)c4)cccc23)c(C)c1	none
CC1=C(C(=O)OC2CCC(C)CC2)C(c2ccc(O)c([N+](=O)[O-])c2)NC(=O)N1 (stereo not given)	none
COc1cc(C(C)=O)ccc1OCC(=O)NCC(c1ccc(F)cc1)N1CCOCC1 (stereo not given)	none
Cc1ccc(-c2cc(-c3ccccc3)no2)c(O)c1	TWEAK-Fn14 inh 75.8, TROY signal inh 52.8
COc1cc(CC(=O)OCC(=O)NC2CCCC2)cc(OC)c1OC	none
Cc1ccsc1C(=O)NCc1ccc(F)cc1	none
COc1cccc(-c2nc(C(=O)NCC3CCCO3)cc3c2[nH]c2ccccc23)c1 (stereo not given)	Peg3 prom inh 55.7
Cc1cc(/C=N/NC(=O)c2cccs2)c(C)n1-c1ccccc1	TWEAK-Fn14 inh 79.8, TROY signal inh 63.3
O=C(C=Cc1ccccn1)c1ccccc1O	Peg3 prom inh 98.0
CC1CCc2sc3ncnc(N4CCN(C)CC4)c3c2C1 (stereo not given)	none
OC(CNCC(c1ccc(Cl)cc1Cl)c1c[nH]c2ccccc12)c1ccccc1 (stereo not given)	Peg3 prom inh 109.8, TWEAK-Fn14 inh 74.0, TROY signal inh 78.9
COc1ccc(-c2nsc3c(N4CCCCC4)ncnc23)cc1	TWEAK-Fn14 inh 101.5, TROY signal inh 80.2, HIF-2a inh 59.8, KKLEB tox -62.0
NC(Cc1ccc(C(F)(F)F)cc1)c1csc(NC(=O)Nc2ccccc2)n1 (stereo not given)	Peg3 prom inh 94
Cn1c(=O)c2[nH]c(CCCCCCCCc3nc4ccccc4[nH]3)nc2n(C)c1=O	TWEAK-Fn14 inh 70.5
Cn1c(=O)c2c(nc(N3CCc4ccccc4C3)n2Cc2ccccc2F)n(C)c1=O	TWEAK-Fn14 inh 61
O=[N+]([O-])c1cc2c(cc1Br)-c1ccccc1C2	none
CC1CCC/C(=C\c2ccc(O)cc2)C1=O (stereo not given)	none
CCCCNC(=NCc1cccc(C(F)(F)F)c1)Nc1ccccc1	Peg3 prom inh 75.9
COc1ccc(-c2nnc(NC(=O)c3ccc(S(=O)(=O)N4CCCc5ccccc54)cc3)o2)cc1	Peg3 prom inh 53.5
COc1ccc(-c2cc3nc4n(c(=O)c3s2)CCCCC4)cc1	none
Cc1nc(SCC(=O)c2cc(C)n(C3CC3)c2C)c2ccccc2n1	none
O=C(CCNC(=O)c1ccc([N+](=O)[O-])cc1)NC1CCCCCC1	none
CCOc1ccc2nc(SCC(=O)c3ccccc3)sc2c1	none
Cn1nc(Cc2cccc3ccccc23)c(C#N)c1N	none
O=C(/C=C/c1ccc([N+](=O)[O-])cc1)Nc1cccc(C(=O)Nc2ccccc2C(=O)O)c1	TWEAK-Fn14 inh 71
COCCCNC(=O)c1ccc(Cn2c(=O)c3ccccc3n(Cc3ccccc3C)c2=O)cc1	none
O=C(CNC(=O)c1ccccc1F)NCc1ccncc1	none
CCOC(=O)c1ccc(NC(=O)CN2CCN(C(=O)C3CCCO3)CC2)cc1 (stereo not given)	none
Fc1ccc2nncc(SCc3ccccc3Cl)c2c1	none
COc1ccc(-n2nc(C(=O)NCC(=O)NCCCN3CCOCC3)c3ccccc3c2=O)cc1Cl	none
CCOc1cc(/C=N/NC(N)=O)cc(Br)c1OCc1ccccc1F	none
CC1C(=O)N(Cc2cn(CCC3OCCCO3)nn2)CCS(=O)(=O)N1Cc1ccc(-c2ccc(Cl)c(Cl)c2)cc1 (stereo not given)	TWEAK-Fn14 inh 71
CC(C)(C)n1nc2c(c1NC(=O)C1CC(=O)N(c3ccc(Cl)cc3)C1)CS(=O)(=O)C2 (stereo not given)	none
Cc1ccccc1-n1c(SCC(=O)N/N=C/c2c(C)nn(-c3ccccc3)c2C)nc2ccccc2c1=O	Peg3 prom inh 54.0

Assay outcomes deposited in PubChem by Sanford-Burnham Center for Chemical Genomics.
